Data from PubChem BioAssay (NCATS).
Records with an inconclusive call do not appear. The source made the active and inactive calls. The call rests on the fitted dose curve; in most records, active means well fitted cell-killing curve with a large enough effect; inconclusive means small, poorly fitted or top-dose-only effect; inactive means no such curve, though single readings can be large or run the other way.

assay: qHTS of pediatric cancer cell lines to identify multiple opportunities for drug repurposing: Primary screen for SJ-GBM2 cells (AID 1347091); settings: SJ-GBM2 viability, CellTiter-Glo luminescence, 48 h; series mostly up to 46 µM; activity change, negative = cytotoxic: at the top concentration;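 further: plate controls were DMSO neutral control for no effect and bortezomib for full effect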
Procedure, shortened: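 Viability measured as metabolically active cells via CellTiter-Glo luminescence following 48 hours of compound exposure, 11-point dilutions in confirmatory testing. 500-1,000 cells/well plated 5 hours before dosing; controls were DMSO and 2.3 µM bortezomib.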

Row | SMILES | activity change, negative = cytotoxic
1 | O=C(CN1CCN(Cc2ccc3c(c2)OCO3)CC1)N1c2ccccc2Sc2ccccc21 | 9.13% (inactive)
2 | NS(=O)(=O)Cc1noc2ccccc12 | 16.2% (inactive)
3 | OC[C@H]1O[C@@H](Oc2ccc(O)cc2)[C@H](O)[C@@H](O)[C@@H]1O | 13.1% (inactive)
4 | NCc1ccccc1Sc1ccccc1CO | 26.2% (inactive)
5 | CCC1NC(=O)c2cc(S(N)(=O)=O)c(Cl)cc2N1 (stereo unspecified) | 22.2% (inactive)
6 | CC(=O)NO | 15% (inactive)
7 | O=C(Nc1ccc([N+](=O)[O-])cc1)Nc1ccc([N+](=O)[O-])cc1 | 10.2% (inactive)
8 | C#C[C@]1(O)CC[C@H]2[C@@H]3CCC4=CC(=O)CC[C@@H]4[C@H]3CC[C@@]21CC | 7.87% (inactive)
9 | Cc1ncc(CO)c(C=O)c1O | -1.95% (inactive)
10 | COc1cc(C(=O)NCc2ccc(OCCN(C)C)cc2)cc(OC)c1OC | 1.21% (inactive)
11 | Nc1ccc(S(=O)(=O)NCc2ccccc2)cc1 | 5.43% (inactive)
12 | CCCCCCCCCCCCSCCOCCO | 1.52% (inactive)
13 | O=C(O)CCNC(=O)c1ccccc1 | 16.3% (inactive)
14 | OCc1ccccn1 | 20.5% (inactive)
15 | NS(=O)(=O)c1ccc(Cl)c(S(N)(=O)=O)c1 | 3.61% (inactive)
16 | CCCN(CCC)S(=O)(=O)c1ccc(C(=O)O)cc1 | 21.4% (inactive)
17 | CC1CCc2c(N3CCC(O)CC3)c(F)cc3c(=O)c(C(=O)O)cn1c23 (stereo unspecified) | 88.3% (inactive)
18 | CC(=O)NCCCCCC(=O)O | 4.06% (inactive)

Row | SMILES | activity change, negative = cytotoxic
19 | COc1ccc2c(c1)c1c3n2CCN(C)C3=NCC1 | -0.68% (inactive)
20 | CCN(CC)CCOc1ccccc1C(=O)CCc1ccccc1 | -25.3% (inactive)
21 | CCN[C@@H]1C[C@H](N)[C@@H](OC2OC(CN)=CCC2N)[C@H](O)[C@H]1O[C@H]1OC[C@](C)(O)[C@H](NC)[C@H]1O (stereo partly specified) | 1.88% [at 0.597 µM] (inactive)
22 | CN(C)CCOC(=O)C(c1ccccc1)C1(O)CCCC1 (stereo unspecified) | 13.1% (inactive)
23 | O=C(O)P(=O)(O)O | 17.5% (inactive)
24 | CC1(COc2ccc(CC3SC(=O)NC3=O)cc2)CCCCC1 (stereo unspecified) | -4.92% (inactive)
25 | COc1cc(NS(=O)(=O)c2ccc(N)cc2)ncn1 | -1.08% (inactive)
26 | Cc1ccc(S(=O)(=O)NC(=O)NC2CCCC2)cc1 | 9.48% (inactive)
27 | O=[N+]([O-])c1cccc(S(=O)(=O)NCCNS(=O)(=O)c2cccc([N+](=O)[O-])c2)c1 | 56.1% (inactive)
28 | c1ccc(-c2nc[nH]c2-c2ccccc2)cc1 | 3.7% (inactive)
29 | CCc1ccc(C(=O)C(C)CN2CCCCC2)cc1 (stereo unspecified) | -8.51% (inactive)
30 | C=C[C@@]1(C)CC(=O)[C@]2(O)[C@@]3(C)[C@@H](O)CCC(C)(C)[C@@H]3[C@H](O)[C@H](OC(C)=O)[C@@]2(C)O1 | 34.8% (inactive)
31 | CN1CCN(C2=Nc3ccccc3Sc3ccc(Cl)cc32)CC1 | 7.31% (inactive)
32 | CCN(CC)CCNC(=O)COc1ccc(OC)cc1 | -15.3% (inactive)
33 | CCCCCCCCCCCCCC(=O)OC(C)C | 17.9% (inactive)
34 | Cc1nc(-c2ccc(Cl)cc2)oc1COC(C)(C)C(=O)O | 6.35% (inactive)
35 | O=C(O)CCc1nc2ccccc2[nH]1 | -1.03% (inactive)
36 | CCOc1ccc(NC(C)=O)cc1 | -6.12% (inactive)
